This passage reports outcome and AC50 results from PubChem BioAssay (EPA / NIEHS).

Experiment [1] can be described thus: ATG_E_Box_CIS: Attagene CIS-FACTORIAL HepG2 Assay for human Enhancer Box (E-box) (AID 2282936). Particulars: HepG2 E-box cis-reporter transcription, actives raise or lower the signal. Summed up: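 Fluorescent reporter fragments separated by capillary electrophoresis gave the signal; mRNA came from HepG2 cells transfected with cis-element reporters and treated 24 h. Curves fitted bidirectionally relative to DMSO controls.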

A short description of experiment [2]: ATG_M_61_CIS: Attagene CIS-FACTORIAL HepG2 Assay for M61 Transcription Factor (Internal Marker) (AID 2282937). Particulars: HepG2 Attagene CIS-FACTORIAL M61 internal marker reporter; actives raise or lower the signal. Summed up: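 Readout is reporter mRNA by RT-PCR, fluorescent primer extension and capillary electrophoresis, with gain or loss fitted relative to DMSO. Transfected HepG2 cells carrying endogenous-TF-driven cis reporters were exposed to chemicals for 24 hours.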

Experiment [3] can be described thus: ATG_EGR_CIS: Attagene CIS-FACTORIAL HepG2 Assay for human Early Growth Response 1 (EGR1) (AID 2282938). Particulars: HepG2 Attagene CIS-FACTORIAL EGR reporter mRNA; actives raise or lower the signal. Summed up: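 After 24 h compound exposure, RNA from reporter-transfected HepG2 cells was reverse-transcribed, PCR-amplified, fluorescently labelled and resolved by capillary electrophoresis. EGR1 reporter transcript changes, up or down, were fitted against DMSO, reflecting endogenous transcription-factor activity.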

Experiment [4] in a line: ATG_ERE_CIS: Attagene CIS-FACTORIAL HepG2 Assay for Estrogen Response Element (ERE) (AID 2282940). Particulars: HepG2 ERE cis-reporter, Attagene RNA transcript; actives raise or lower the signal. The method, boiled down:
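After a 24 h chemical treatment, RNA from reporter-transfected HepG2 cells is reverse-transcribed, PCR-amplified and fluorescently labelled. Fragments separated by capillary electrophoresis give reporter signal; DMSO serves as negative control.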

Experiment [5] can be described thus: ATG_Ets_CIS: Attagene CIS-FACTORIAL HepG2 Assay for human Erythroblast Transformation Specific (ETS) (AID 2282941). As to conditions: HepG2 ETS cis-reporter transcription, actives raise or lower the signal. Summed up: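 Bidirectional fit versus DMSO of reporter mRNA signal, detected by RT-PCR and capillary electrophoresis in HepG2 cells transiently transfected with cis-element reporters and dosed 24 h.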

Experiment [6] addresses Hepatocyte nuclear factor 3-beta (Homo sapiens) (UniProt Q9Y261). In words: ATG_FoxA2_CIS: Attagene CIS-FACTORIAL HepG2 Assay for human Forkhead box A2 (FOXA2) (AID 2282942). As to conditions: HepG2 cis-reporter transcription factor activity, 24 h; actives raise or lower the signal. The method, boiled down:
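Endogenous transcription factor activity is captured via cis-element-driven reporter transcripts in transfected HepG2. Total RNA taken at 24 h post-dosing; labelled RT-PCR products resolved by capillary electrophoresis. Gain or loss fitted versus DMSO.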

A short description of experiment [7]: ATG_FoxO_CIS: Attagene CIS-FACTORIAL HepG2 Assay for human Forkhead box O (FoxO) (AID 2282943). As to conditions: HepG2 Attagene cis-reporter, FoxO element, mRNA; actives raise or lower the signal. Summed up: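 HepG2, transient MRTU transfection (cis element, endogenous TFs). Dose 24 h. TriZol RNA → oligo(dT) RT → PCR → 6-FAM primer extension → HpaI cut → CE. Gain/loss vs DMSO.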

Experiment [8] in a line: ATG_GATA_CIS: Attagene CIS-FACTORIAL HepG2 Assay for human GATA Binding Protein (AID 2282944). Particulars: HepG2 GATA cis-element reporter, Attagene multiplex mRNA; actives raise or lower the signal. Summed up:
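Cells: HepG2, transiently transfected with cis-regulated reporter transcription units. Exposure: 24 h. Detection: RT-PCR plus capillary electrophoresis of FAM-labeled fragments. Analysis: bidirectional, DMSO as baseline.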

Experiment [9] in a line: ATG_GLI_CIS: Attagene CIS-FACTORIAL HepG2 Assay for human Zinc Finger Protein GLI1 (AID 2282945). Particulars: HepG2, Attagene cis-factorial reporter mRNA, GLI element; actives raise or lower the signal. Summed up:
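Bidirectional curve fits relative to DMSO, using reporter mRNA levels from RT-PCR plus capillary electrophoresis. Cells were HepG2 transiently carrying cis-regulated reporter constructs, harvested 24 h after dosing.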

Experiment [10] concerns the target Bile acid receptor (Homo sapiens) (UniProt Q96RI1). In words: ATG_IR1_CIS: Attagene CIS-FACTORIAL HepG2 Assay for human Nuclear Receptor Subfamily 1 Group H Member 4 (NR1H4), IR1 submotif (AID 2282946). Particulars: IR1 reporter transcription, actives raise or lower the signal. Summed up:
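HepG2 cells transiently transfected with multiplexed cis-element reporter units read endogenous transcription factor activity. After 24 h compound exposure, reporter mRNA was quantified by RT-PCR, fluorescent labelling, HpaI digestion and capillary electrophoresis; bidirectional fitting versus DMSO baseline.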

The nature of experiment [11]: ATG_GRE_CIS: Attagene CIS-FACTORIAL HepG2 Assay for human Glucocorticoid Response Elements (GRE) (AID 2282947). As to conditions: HepG2 GRE cis-reporter, Attagene multiplex mRNA; actives raise or lower the signal. The method, boiled down: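 Multiplexed cis-reporter mRNA induction, HepG2, 24 h post-dose. RT-PCR, FAM-labelled, HpaI-digested amplicons by CE. Bidirectional fit vs DMSO.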

Experiment [12] in a line: ATG_ISRE_CIS: Attagene CIS-FACTORIAL HepG2 Assay for human Interferon Regulatory Factor 1 (IRF1) binding to an Interferon-Stimulated Response Element (ISRE) (AID 2282948). As to conditions: HepG2 ISRE cis-reporter (Attagene), mRNA transcription readout; actives raise or lower the signal. Summed up:
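Uses HepG2 liver cells transfected with cis-regulated reporters and measures mRNA 24 h post-dosing through RT-PCR, primer-extension labelling and capillary electrophoresis, with DMSO as negative control.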

A short description of experiment [13]: ATG_M_32_CIS: Attagene CIS-FACTORIAL HepG2 Assay for M32 Transcription Factor (Internal Marker) (AID 2282949).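 Further: background control marker of the multiplexed CIS panel rather than a real target.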 As to conditions: HepG2 Attagene cis-factorial M32 reporter, mRNA; actives raise or lower the signal. The method, boiled down: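 Using DMSO as baseline, bidirectional curve fits were applied to reporter mRNA signals. These came from transiently transfected HepG2 cells exposed for 24 h, with RNA analysed by RT-PCR, FAM primer extension, HpaI digestion and CE.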

The nature of experiment [14]: ATG_M_06_CIS: Attagene CIS-FACTORIAL HepG2 Assay for M06 Transcription Factor (Internal Marker) (AID 2282950). Particulars: HepG2 Attagene CIS-FACTORIAL M06 internal marker reporter; actives raise or lower the signal. The method, boiled down: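 Measured 24 h post-dosing in transiently transfected HepG2 cells, this internal-marker endpoint reports reporter mRNA via RT-PCR with fluorescent primer extension and capillary electrophoresis. DMSO served as negative control and baseline for bidirectional fitting.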

Experiment [15] concerns the target Hypoxia-inducible factor 1-alpha (Homo sapiens) (UniProt Q16665). In words: ATG_HIF1a_CIS: Attagene CIS-FACTORIAL HepG2 Assay for human Hypoxia Inducible Factor 1 (HIF1A) (AID 2282951). Particulars: HepG2 Attagene cis-factorial HIF1a reporter transcription; actives raise or lower the signal. The method, boiled down:
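Activity is fitted in both directions relative to DMSO. Reporter transcripts are read by RT-PCR, fluorescent primer extension and capillary electrophoresis after 24 h chemical treatment. The cells are HepG2 carrying transiently transfected cis-element-driven reporter units responding to endogenous factors.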

For experiment [16], the target named is Hepatocyte nuclear factor 6 (Homo sapiens) (UniProt Q9UBC0). In words: ATG_HNF6_CIS: Attagene CIS-FACTORIAL HepG2 Assay for human Hepatocyte Nuclear Factor 6 (HNF6) (AID 2282952). Particulars: HepG2 Attagene cis-factorial HNF6 reporter transcription; actives raise or lower the signal. The method, boiled down:
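Twenty-four-hour chemical treatment of reporter-transfected HepG2 cells precedes RNA isolation, DNase-treated reverse transcription and PCR of reporter sequences. Labelled fragments are sized by capillary electrophoresis and fitted bidirectionally versus DMSO.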

Experiment [17] concerns the target Heat shock factor protein 1 (Homo sapiens) (UniProt Q00613). In words: ATG_HSE_CIS: Attagene CIS-FACTORIAL HepG2 Assay for human Heat Shock Transcription Factor 1 (HSE) (AID 2282953). Particulars: HepG2 HSE cis-reporter, Attagene RNA transcription; actives raise or lower the signal. Summed up:
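Reporter mRNA induction in HepG2 is measured 24 h after dosing, using transiently transfected multiplexed cis-regulated reporter units. Signal comes from capillary electrophoresis of labelled RT-PCR products, with DMSO as negative control.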

Experiment [18] in a line: ATG_MRE_CIS: Attagene CIS-FACTORIAL HepG2 Assay for human Metal Responsive Element (MRE) (AID 2282954). As to conditions: HepG2 MRE cis-reporter transcription, Attagene multiplex; actives raise or lower the signal. The method, boiled down: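 Multiplexed cis-reporter assay in human HepG2 liver cells, 24 h incubation with test chemical. Reporter transcripts measured by RT-PCR and capillary electrophoresis; values from bidirectional curve fitting versus DMSO.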

Experiment [19] is described as follows: ATG_PBREM_CIS: Attagene CIS-FACTORIAL HepG2 Assay for human Phenobarbital-responsive Enhancer Module (PBREM) (AID 2282955). Particulars: HepG2 PBREM cis-reporter, Attagene multiplexed transcription; actives raise or lower the signal. Summed up: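 Endogenous transcription factor activity was read from reporter transcripts in transiently transfected human HepG2 liver cells after 24 h dosing. RT-PCR products were fluorescently labelled, HpaI-cut and sized by capillary electrophoresis; activity fitted bidirectionally against DMSO baseline.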

Experiment [20] in a line: ATG_M_19_CIS: Attagene CIS-FACTORIAL HepG2 Assay for M19 Transcription Factor (Internal Marker) (AID 2282939). As to conditions: HepG2 Attagene CIS-FACTORIAL M19 internal marker reporter; actives raise or lower the signal. The method, boiled down:
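HepG2, MRTU transient transfection, 24 h dosing. Total RNA → RT-PCR → 6-FAM primer extension → HpaI digest → CE fluorescence. Bidirectional curve fit, DMSO negative control.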

The source made the active and inactive calls. How the source made its calls: active means hit-call score of the fitted dose curve at least 0.9, where 1 is the maximum; inactive means score below 0.9.

Sequence of Hepatocyte nuclear factor 6 (Homo sapiens) (Q9UBC0 whole entry, looked up, the tested form may be a part): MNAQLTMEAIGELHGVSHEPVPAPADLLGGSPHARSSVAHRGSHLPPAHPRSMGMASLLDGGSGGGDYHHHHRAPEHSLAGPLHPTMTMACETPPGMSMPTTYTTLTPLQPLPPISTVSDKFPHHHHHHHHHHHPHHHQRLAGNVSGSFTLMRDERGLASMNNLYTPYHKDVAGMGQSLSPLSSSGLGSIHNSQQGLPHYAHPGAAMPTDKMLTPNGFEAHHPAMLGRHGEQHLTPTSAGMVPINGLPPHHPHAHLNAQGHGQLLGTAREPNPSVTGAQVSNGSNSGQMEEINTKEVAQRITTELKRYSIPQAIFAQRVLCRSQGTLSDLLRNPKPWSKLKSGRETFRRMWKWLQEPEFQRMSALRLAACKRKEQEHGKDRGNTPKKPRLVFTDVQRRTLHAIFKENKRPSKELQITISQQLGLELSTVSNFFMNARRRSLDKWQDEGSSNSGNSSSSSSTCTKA
Sequence of Hypoxia-inducible factor 1-alpha (Homo sapiens) (Q16665 whole entry, looked up): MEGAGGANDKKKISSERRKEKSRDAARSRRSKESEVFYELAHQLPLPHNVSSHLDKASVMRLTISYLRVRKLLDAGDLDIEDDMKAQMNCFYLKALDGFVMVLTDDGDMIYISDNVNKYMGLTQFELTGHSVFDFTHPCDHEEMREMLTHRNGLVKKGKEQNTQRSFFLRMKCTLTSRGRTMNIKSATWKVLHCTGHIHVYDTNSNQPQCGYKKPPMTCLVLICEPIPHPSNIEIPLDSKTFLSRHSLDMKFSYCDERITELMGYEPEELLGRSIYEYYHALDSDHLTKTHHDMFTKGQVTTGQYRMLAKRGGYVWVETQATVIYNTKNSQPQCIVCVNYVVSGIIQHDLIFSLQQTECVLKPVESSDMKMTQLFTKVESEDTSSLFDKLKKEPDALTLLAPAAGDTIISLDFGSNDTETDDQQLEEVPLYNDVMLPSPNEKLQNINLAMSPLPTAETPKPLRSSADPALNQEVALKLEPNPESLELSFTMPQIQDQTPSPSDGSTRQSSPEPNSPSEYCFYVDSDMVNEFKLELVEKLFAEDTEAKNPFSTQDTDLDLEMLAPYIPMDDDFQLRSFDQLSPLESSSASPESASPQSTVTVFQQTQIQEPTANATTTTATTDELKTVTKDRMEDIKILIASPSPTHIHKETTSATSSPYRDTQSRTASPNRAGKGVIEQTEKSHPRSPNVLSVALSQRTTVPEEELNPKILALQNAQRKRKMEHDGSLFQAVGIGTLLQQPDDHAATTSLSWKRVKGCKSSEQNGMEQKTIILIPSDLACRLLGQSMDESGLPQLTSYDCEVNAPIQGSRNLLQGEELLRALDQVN
Sequence of Heat shock factor protein 1 (Homo sapiens) (Q00613 whole entry, looked up): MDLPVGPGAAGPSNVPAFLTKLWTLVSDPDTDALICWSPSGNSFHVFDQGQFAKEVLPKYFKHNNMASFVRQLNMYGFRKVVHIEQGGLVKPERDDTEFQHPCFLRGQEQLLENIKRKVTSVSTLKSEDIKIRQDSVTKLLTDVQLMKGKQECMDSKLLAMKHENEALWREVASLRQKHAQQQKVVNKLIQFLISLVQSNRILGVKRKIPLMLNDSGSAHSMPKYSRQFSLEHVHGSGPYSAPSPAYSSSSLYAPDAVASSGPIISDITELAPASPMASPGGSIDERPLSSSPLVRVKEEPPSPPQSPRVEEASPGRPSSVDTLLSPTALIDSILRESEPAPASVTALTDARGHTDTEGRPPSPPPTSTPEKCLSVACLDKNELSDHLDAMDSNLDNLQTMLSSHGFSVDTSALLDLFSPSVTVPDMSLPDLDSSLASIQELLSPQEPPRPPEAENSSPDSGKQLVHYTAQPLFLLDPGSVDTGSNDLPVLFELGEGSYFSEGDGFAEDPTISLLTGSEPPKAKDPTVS
Sequence of Hepatocyte nuclear factor 3-beta (Homo sapiens) (Q9Y261 whole entry, looked up): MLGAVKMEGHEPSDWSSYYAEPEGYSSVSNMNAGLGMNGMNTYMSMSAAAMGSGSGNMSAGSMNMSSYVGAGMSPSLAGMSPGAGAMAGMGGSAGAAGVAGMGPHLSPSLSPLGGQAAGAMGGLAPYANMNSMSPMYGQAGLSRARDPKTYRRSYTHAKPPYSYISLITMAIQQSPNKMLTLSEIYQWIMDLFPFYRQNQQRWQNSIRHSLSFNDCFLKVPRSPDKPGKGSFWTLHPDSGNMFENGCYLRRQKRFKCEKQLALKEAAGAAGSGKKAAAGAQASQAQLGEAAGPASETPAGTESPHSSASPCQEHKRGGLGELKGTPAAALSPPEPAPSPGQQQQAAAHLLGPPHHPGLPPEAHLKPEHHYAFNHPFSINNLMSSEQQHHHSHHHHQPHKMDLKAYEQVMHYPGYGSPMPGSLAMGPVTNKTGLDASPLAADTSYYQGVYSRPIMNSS
Sequence of Bile acid receptor (Homo sapiens) (Q96RI1 whole entry, looked up): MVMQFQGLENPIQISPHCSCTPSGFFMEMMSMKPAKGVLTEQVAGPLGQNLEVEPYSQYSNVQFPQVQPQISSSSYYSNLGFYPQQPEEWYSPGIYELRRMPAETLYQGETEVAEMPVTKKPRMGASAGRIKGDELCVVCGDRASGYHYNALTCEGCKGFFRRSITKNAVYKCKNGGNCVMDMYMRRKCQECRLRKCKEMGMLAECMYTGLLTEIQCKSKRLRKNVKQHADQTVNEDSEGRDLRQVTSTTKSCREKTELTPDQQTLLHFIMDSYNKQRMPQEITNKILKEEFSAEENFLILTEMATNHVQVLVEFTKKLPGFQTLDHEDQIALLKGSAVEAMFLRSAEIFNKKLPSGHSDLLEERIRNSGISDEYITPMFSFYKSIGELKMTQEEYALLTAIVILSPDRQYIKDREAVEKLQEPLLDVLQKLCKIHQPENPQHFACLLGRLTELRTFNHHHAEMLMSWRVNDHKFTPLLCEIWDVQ

For the compound `CC[C@H](C)C(=O)O[C@H]1C[C@@H](C)C=C2C=C[C@H](C)[C@H](CC[C@@H]3C[C@@H](O)CC(=O)O3)[C@H]21`, the outcome in experiment [1], in experiment [2], in experiment [3], in [5], in experiment [6] and in experiment [7] was inactive. Moreover, the outcome in [8], in [9], in experiment [10], in [11], in experiment [12] and in experiment [13] was inactive. Further, the call in [14], in [15], in [16], in experiment [17] and in [19] was inactive. In addition, the figures for the AC50 in experiment [4] and in experiment [18] were 8.11 µM (active) and 10.5 µM (active), respectively.

Regarding `CC1=CC(=O)CC(C)(C)C1`, the result in experiment [1], in experiment [2], in experiment [3], in experiment [20], in experiment [5] and in experiment [6] was inactive. Also, the compound was classed as inactive in [7], in experiment [8], in [9], in experiment [11], in experiment [13] and in [14]. Besides, the compound was called inactive in [15], in experiment [16] and in experiment [18].

Regarding `CCCC(=O)OCC`, the outcome in experiment [1], in [2], in experiment [3], in [4], in [5] and in experiment [6] was inactive. The result in [7], in experiment [8], in experiment [9], in experiment [11], in experiment [12] and in [13] was inactive. The call in experiment [16], in [17], in [18] and in experiment [19] was inactive. Moreover, in experiment [15], the half-maximal activity concentration (AC50) was 0.171 µM (active).

Regarding `Cc1ccc(N)cc1O`, the result in experiment [1], in experiment [2], in experiment [3], in experiment [4], in [5] and in [6] was inactive. Further, the outcome in experiment [7], in experiment [8], in experiment [9], in [11], in experiment [12] and in experiment [13] was inactive. For the same compound, the compound was classed as inactive in experiment [15], in experiment [16], in [17], in [18] and in experiment [19].

Take `CN(C)c1ccc(N=NS(=O)(=O)O)cc1`: the outcome in [1], in experiment [2], in experiment [3], in experiment [20], in [5] and in experiment [6] was inactive. Moreover, the call in experiment [7], in [8], in experiment [9], in experiment [11], in experiment [12] and in experiment [13] was inactive. The compound was called inactive in experiment [14], in experiment [16], in experiment [18] and in [19]. For the same compound, the AC50 in experiment [15] was 40.9 µM (active).

As for `O=C1OC(=O)C2C3C=CC(C3)C12` (stereo not drawn), the outcome in experiment [1], in experiment [2], in [3], in [20], in experiment [5] and in [6] was inactive. Besides, the compound was called inactive in [7], in experiment [8], in [9], in experiment [12], in experiment [13] and in experiment [15]. The result in experiment [16], in [17] and in experiment [18] was inactive.

Consider `CC(C)CCCCCCCOC(=O)CCCCC(=O)OCCCCCCCC(C)C`, for which the outcome in experiment [1], in [2], in [3], in experiment [5], in experiment [6] and in [7] was inactive. In addition, the compound was classed as inactive in [8], in experiment [9], in experiment [10], in experiment [11], in [12] and in experiment [13]. Besides, the result in [14], in experiment [15], in experiment [16], in experiment [17], in experiment [18] and in [19] was inactive.
